Screening results deposited in PubChem BioAssay by National Center for Advancing Translational Sciences (NCATS).
Sampled rows, rich in hits. Any-hit rate of the full collection: about 6.1%.
D1 antag: antagonists of human D1 dopamine receptor | P21728 | 3.2% of 360,000 active | HEK293 TREx D1 cells, calcium flux, dopamine EC80; stronger effect = lower value | AID 504652 | activity change, negative = inhibition, % at 10 µM; in the data active = activity change below about -30%; note: % is set by controls: 0 for no effect and ±100 for the full control effect
Target sequence (P21728 whole entry, looked up): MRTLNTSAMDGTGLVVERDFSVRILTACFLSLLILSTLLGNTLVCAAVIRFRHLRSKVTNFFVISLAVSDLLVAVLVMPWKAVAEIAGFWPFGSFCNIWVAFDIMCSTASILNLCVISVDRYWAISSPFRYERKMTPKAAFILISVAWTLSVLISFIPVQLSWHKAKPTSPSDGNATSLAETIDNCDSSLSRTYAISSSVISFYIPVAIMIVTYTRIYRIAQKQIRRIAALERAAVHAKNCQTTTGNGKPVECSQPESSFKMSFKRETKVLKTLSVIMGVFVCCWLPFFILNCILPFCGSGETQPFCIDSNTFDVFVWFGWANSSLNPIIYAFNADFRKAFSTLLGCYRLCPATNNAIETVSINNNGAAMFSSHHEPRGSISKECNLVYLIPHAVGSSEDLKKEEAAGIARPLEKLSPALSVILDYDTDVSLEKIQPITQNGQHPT
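Compound effects on dopamine-evoked calcium signalling were measured in tetracycline-induced HEK293 Trex D1 cells. Dopamine at EC80 followed a 180 s compound pre-read, and fluorescence was tracked kinetically for 180 s more.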
DRD3 antagonist: antagonists of human D3 dopamine receptor. D3R cells, DiscoveRx beta-arrestin luminescence, antagonist mode; stronger effect = lower value. 2.5% of 360,000 active. AID 652054. P35462. max response, negative = inhibition, %; in the data active = max response below about -50%; inconclusive = no clear call, values can overlap the other calls; note: % is set by controls: 0 for no effect and ±100 for the full control effect
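Cells plated overnight at 1500 cells/well, then exposed to library compounds with dopamine controls for 90 minutes at 37 degrees C. DiscoveRx reagent added for 30–60 minutes at room temperature; luminescence read, quantitative HTS format.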
D1 PAM: human D1 dopamine receptor positive modulation. P21728. HEK293 TREx D1 cells, calcium flux, dopamine EC20 potentiation. potentiation, % at 10 µM. 0.036% of 360,000 active. AID 504651; in the data active = potentiation above about 30%; note: 0% is about no effect
D1 agonist: agonists of human D1 dopamine receptor; HEK293 T-REx D1 cells, calcium flux, agonist mode; P21728; 1% of 360,000 active; activation, % at 2 µM; in the data active = activation above about 30%; note: 0% is about no effect
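Inducible HEK293 T-REx D1 cells, force-coupled to calcium signalling, were plated at 4000 cells/well with tetracycline and held overnight at 30 C. After no-wash calcium dye loading, compound-evoked calcium rise over 180 s flagged agonists.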
D3 ag: D3 dopamine receptor (human) agonism; P35462; D3R DiscoveRx beta-arrestin cells, luminescence, 90 min; max activation, %; 0.58% of 410,000 active; AID 652048; in the data active = max activation above about 30%; note: 0% is about no effect
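Cells at 1500/well, incubated overnight, then treated with pinned compounds (dopamine as control) for 90 min at 37 degrees C. DiscoveRx reagent added for 30 - 60 minutes at room temperature; luminescence read.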
Active calls of the source: *; ? = inconclusive; . = not tested or not shown; ! = not active in a repeat.

SMILES	D1 antag	DRD3 antagonist	D1 PAM	D1 agonist	D3 ag
COc1cc(/C=N/NC(=O)c2ccccn2)ccc1OC(=O)c1ccc(Br)cc1	-11.1	4.2	-2.1	24.9	37.4*
O=C(Nc1cccc(OC(F)(F)F)c1)C1Cc2c(-c3ccc4c(c3)OCO4)ccnc2O1 (centres undefined)	.	-54.8*	.	.	-8.7
CCOC(=O)c1c(/N=C/c2cc(C)ccc2O)sc2c1CCN(C)C2	-11.6	-54.0*	-4.8	1.8	-34.8
O=C(Cn1cc([N+](=O)[O-])ccc1=O)NCC(=O)Nc1ccc(F)c(F)c1F	.	-13.2	.	.	8.1
COC(=O)c1ccc(C)c(N(CCO)CCO)c1	-43.0*	-6.4	-7.4	1.0	36.1*
COc1cc2c(cc1OC)CN(C(=O)c1cc(COc3ccccc3SC)on1)CC2	.	6.9	.	.	3.1
CC1(C)OC[C@@H]2O[C@@]3(C(=O)O)OC(C)(C)O[C@H]3[C@@H]2O1	.	.	.	.	3.6
C/C(=C/CCC(C)[C@H]1CC[C@@]2(C)C3=C(CC[C@]12C)[C@@]1(C)CCC(=O)C(C)(C)[C@@H]1CC3)C(=O)O (some centres undefined)	-33.9*	?	-6.5	9.1	4.7
O=S(=O)(c1ccccc1)N1CCN(C(=S)Nc2ccc(F)cc2)CC1	0.2	12.8	-2.2	3.2	1.8
CCNc1nc(Oc2ccc(=O)n(C)n2)nc(N2CCOCC2)n1	8.2	0.0	-5.5	4.5	5.2
Cc1ccc(-c2csc(NC(=O)CSc3nc4ccccc4o3)n2)cc1	-35.1*	13.6	-4.2	4.1	2.6
COc1ccc([N+](=O)[O-])cc1C(=O)NC1CCN(Cc2ccccc2)CC1	.	-99.6*	.	.	-20.4
Cc1c(C(=O)N(Cc2ccco2)Cc2cccs2)oc2ccccc12	-2.0	1.1	.	7.4	6.2
Cc1ccc(C(=O)NC(=S)NNC(=O)c2ccccc2)cc1	-41.8*	4.1	-5.2	200.0*	3.2
Cn1cc(CN2CCC(C(=O)Nc3cccc(-c4cscn4)c3)CC2)cn1	-48.9*	2.0	-8.2	0.1	-3.9
Cc1cccc(NC(=O)c2oc3ccc(S(=O)(=O)N4CCOCC4)cc3c2C)c1C	-6.5	51.3	3.2	7.5	41.2*
Cn1c(CN2CCCC2)nc2cc(NC(=O)Nc3ccccc3)ccc21	1.8	-103.3*	-0.7	-0.7	-12.8
Cc1nc2ccc(NC(=O)c3ccc(S(=O)(=O)N(C)c4ccccc4)cc3)cc2s1	-34.6*	24.1	-4.5	8.7	-20.9
O=C(CCC1N=C2c3ccccc3N=C(SCc3cccc(F)c3)N2C1=O)NCCc1ccccc1 (centres undefined)	-7.4	.	-4.4	3.6	-3.2
COc1ccc(CCN2C(=O)CN(C3CCC(C)CC3)C(=O)C2c2ccc(OC(C)C)c(OC)c2)cc1OC (centres undefined)	-4.3	.	-0.3	6.1	-12.4
CCCCc1nn2c(=O)cc(COC(=O)c3ccc(NC(=O)CCc4ccccc4)cc3)nc2s1	3.9	.	-0.8	-1.0	-4.7
COc1ccc2cc(CN(CC3CCCO3)C(=S)Nc3ccccc3)c(=O)[nH]c2c1 (centres undefined)	-8.4	?	-4.3	2.0	-11.2
C#CCNC(=O)c1ccc2sc([C@@H]3O[C@H](CO)[C@H](O)[C@H](O)[C@H]3O)nc2c1	.	-9.4	.	.	6.5
CC(=O)CSc1nc2ccccc2o1	11.0	-15.1	-7.7	0.4	-4.5
CCN(CC)Cc1cc(Nc2ccnc3cc(Cl)ccc23)ccc1O	-83.0*!	0.5	-3.2	1.6	0.0
SMILES	D1 antag	DRD3 antagonist	D1 PAM	D1 agonist	D3 ag
OCC(O)C1OC(c2ccccc2)OC(CO)C1O (centres undefined)	.	15.2	.	.	30.9*
CCCCN(C)CCNC(=O)c1cc2c(-c3cccc(OC)c3)nn(C)c2s1	4.5	-78.1*	-6.0	0.4	-18.9
O=C(OCc1ccccc1Cl)c1ccc(-n2cnnc2)cc1	-35.7*	5.3	-10.2	19.6	2.1
O=C(c1ccco1)N1CCN(C(=O)c2ccccc2OCc2ccccc2)CC1	.	0.0	.	.	5.3
Cn1nc(-c2ccc(OCC(=O)Nc3ccc(Cl)cc3)cc2)c2ccccc2c1=O	2.1	.	-4.0	14.2	4.1
COc1cccc(C(C(=O)NCc2ccco2)N(C(=O)Cn2nnc3ccccc32)C2CC2)c1OC (centres undefined)	0.4	-53.3*	-4.3	2.6	1.0
CCCCn1nnnc1C(c1cccs1)N1CCN(C/C=C/c2ccccc2)CC1 (centres undefined)	.	?	.	.	-16.0
O=C(Nc1ccccc1-c1ccccc1)NC1CC2CCCC(C1)N2CCc1ccccc1 (centres undefined)	0.8	-9.6	-4.2	9.1	0.6
O=C(NCCCN1CCN(c2ccccc2)CC1)c1ccc2nc(Cc3ccccc3)oc2c1	-59.5*	.	-3.0	32.1*	8.7
Cc1ccc(-n2c(=O)cc(N3CCN(c4ccccc4Cl)CC3)[nH]c2=O)cc1	-18.0	.	-7.8	-0.4	10.3
COc1ccc(C(c2nnnn2C(C)(C)C)N2CCN(C/C=C/c3ccccc3)CC2)cc1 (centres undefined)	.	-66.8*	.	.	-14.5
CCCCCCn1c(=O)c(-c2ccccc2)c(O)c2ccccc21	16.9	?	0.8	-2.6	2.4
C=Cc1c(C)c2cc3nc(cc4[nH]c(cc5nc(cc1[nH]2)C(C)=C5CCC(=O)OC)c(CCC(=O)O)c4C)[C@@]1(C)C3=CC=C(C(=O)OC)[C@H]1C(=O)OC	.	.	.	.	8.4
Cc1[nH]nc2c1C(c1ccoc1)C(C#N)=C(N)O2 (centres undefined)	-7.9	23.7	-2.3	1.5	-2.7
Cc1cc(C(=O)C(C)OC(=O)C2=NNC(=O)CC2)c(C)n1-c1ccc(OC(F)F)cc1 (centres undefined)	-11.2	0.0	-6.3	6.9	0.0
OCCNc1ncnc2c1c(-c1ccccc1)c(-c1ccccc1)n2Cc1ccco1	-2.4	-3.9	-3.6	3.0	1.2
CC(C)NC(=O)/C(C#N)=C\c1ccc(N(C)C)o1	-5.0	-4.0	2.5	2.5	7.5
O=C(NCCN1CCN(c2ccccc2F)CC1)C1c2ccccc2C(=O)N2CCc3ccccc3C12 (centres undefined)	-44.1*	-56.6*	-4.5	0.3	-1.7
COc1cc(CNc2ccc3[nH]c(=O)[nH]c3c2)cc(Cl)c1OCc1ccc(F)cc1	0.9	.	3.8	-1.5	4.1
CCOc1cccc2sc(N(CCCN(C)C)C(=O)Cc3ccccc3)nc12	-1.2	4.0	0.8	36.8*	-11.1
CC(=O)N[C@@H](CCC(N)=O)C(=O)O	.	.	.	.	4.2
COCCNC(=O)c1cc2c(-c3ccccc3F)nn(C)c2s1	15.1	-8.7	-8.0	-2.6	-5.1
Cn1c(=O)c(C(=O)CN2CC(=O)Nc3ccccc32)c(N)n(Cc2ccccc2)c1=O	-6.4	4.0	-1.8	1.9	6.6
CCOc1ccc(N2C(=O)CC(SCCN)C2=O)cc1 (centres undefined)	0.5	?	3.6	2.8	0.1
